In PubChem BioAssay:
The source made the active and inactive calls.

Columns and labels:
[1] = anti-His antibody binders, primary screen, artefact control for SMM control protein annotation, biochemical, small-molecule microarray, 635 nm fluorescence (AID 1128); details: anti-His Alexa647 antibody binding, higher = more signal;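 also: score merges feature fluorescence with signal-to-noise for each printed compound spot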
[2] = system: Human papillomavirus type 1a E7 protein (residues 1-88); experiment: HPV1a E7 small-molecule binders, primary screen, biochemical, small-molecule microarray, residues 1-88, 635 nm (AID 1129); details: small-molecule microarray binding, fluorescence 635 nm; higher = more signal
[3] = target: Focal adhesion kinase 1 (Homo sapiens) (UniProt Q05397); experiment: small-molecule microarray binders of FAK, primary screen, biochemical, 635/667 nm fluorescence, BSA, DTT (AID 1130); details: PTK2 binding, 635 nm fluorescence, higher = more signal;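 also: composite of spot emission at 667 nm and signal to noise over triplicate slides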
[4] = system: Fibrinogen (Alexa647-labelled); experiment: fibrinogen binders on compound microarrays, profiling panel, artefact control for SMM control-protein annotation, biochemical, small-molecule microarray, 635/667 nm fluorescence (AID 1131); details: fibrinogen-A647 binding fluorescence, higher = more signal;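 also: z-score merges 667 nm fluorescence with per-spot signal-to-noise over triplicate slides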
[5] = target: Follistatin (Homo sapiens) (UniProt P19883); experiment: follistatin binders on small-molecule microarrays, primary screen, biochemical, small-molecule microarray, 635/667 nm fluorescence (AID 1132); details: FST binding, 635 nm fluorescence, higher = more signal
[6] = target: Fibroblast growth factor 2 (Homo sapiens) (UniProt P09038); experiment: FGF2 binders on small-molecule microarrays, primary screen, biochemical, small-molecule microarray, 635/667 nm fluorescence (AID 1133); details: small-molecule microarray binding, FGF2, fluorescence 635/667; higher = more signal
[7] = mitochondrial membrane potential change in A549 cells, profiling panel, cell-based, JC-1 fluorescence, basal, 24 h, 100 nL (AID 1138); details: higher = more signal;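 also: A549 lung adenocarcinoma cells under basal conditions with no added stimulus; test concentration not given here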
Lefty1 = Lefty1 binders on small-molecule microarrays, primary screen, biochemical, small-molecule microarray, 635/667 nm fluorescence (AID 1139); details: small-molecule microarray binding, fluorescence 635/667; higher = more signal
[8] = system: wheat germ agglutinin (Triticum aestivum), Alexa647-labelled; experiment: wheat germ agglutinin binders on compound microarrays, profiling panel, artefact control for SMM control-protein annotation, biochemical, small-molecule microarray, 635/667 nm fluorescence (AID 1140); details: WGA-A647 binding, 635 nm fluorescence, higher = more signal;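 also: score merges 667 nm feature emission with signal to noise over triplicate slides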
[9] = target: Luciferin 4-monooxygenase (Photinus pyralis) (UniProt P08659); experiment: firefly luciferase enzyme inhibitors, primary screen, biochemical, luminescence, purified enzyme, 2006 set (AID 1141); details: SteadyGlo luminescence, 30 min, higher = more signal, called active from +8 up or from −8 down;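 also: cell-free assay with purified firefly luciferase at 100 ng per well in PBS; test concentration not given here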
Chain of Luciferin 4-monooxygenase (Photinus pyralis) (P08659 whole entry, looked up): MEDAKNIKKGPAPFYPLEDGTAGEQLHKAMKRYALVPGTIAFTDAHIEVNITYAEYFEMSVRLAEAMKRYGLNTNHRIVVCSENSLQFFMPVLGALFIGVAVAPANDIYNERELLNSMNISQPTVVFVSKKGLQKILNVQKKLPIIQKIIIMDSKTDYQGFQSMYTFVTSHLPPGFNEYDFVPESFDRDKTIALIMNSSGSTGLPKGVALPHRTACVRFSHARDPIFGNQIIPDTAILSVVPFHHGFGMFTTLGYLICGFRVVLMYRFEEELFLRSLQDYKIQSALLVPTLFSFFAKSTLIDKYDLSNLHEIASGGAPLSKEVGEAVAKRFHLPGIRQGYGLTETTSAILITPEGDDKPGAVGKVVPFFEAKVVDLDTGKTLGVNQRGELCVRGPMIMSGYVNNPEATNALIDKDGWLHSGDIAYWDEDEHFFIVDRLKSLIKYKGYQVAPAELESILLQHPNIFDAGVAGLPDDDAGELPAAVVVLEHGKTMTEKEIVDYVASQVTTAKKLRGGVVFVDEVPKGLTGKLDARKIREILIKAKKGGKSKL

Chain of Follistatin (Homo sapiens) (P19883 whole entry, looked up): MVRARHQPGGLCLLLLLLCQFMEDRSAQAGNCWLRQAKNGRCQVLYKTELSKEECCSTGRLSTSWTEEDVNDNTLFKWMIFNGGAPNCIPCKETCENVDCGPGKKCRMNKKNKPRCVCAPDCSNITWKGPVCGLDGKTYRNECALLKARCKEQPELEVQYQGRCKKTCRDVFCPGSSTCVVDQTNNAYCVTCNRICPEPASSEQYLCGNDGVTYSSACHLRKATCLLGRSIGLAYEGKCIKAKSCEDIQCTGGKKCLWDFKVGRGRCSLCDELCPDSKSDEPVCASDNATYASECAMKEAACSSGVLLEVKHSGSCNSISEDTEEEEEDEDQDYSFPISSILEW
Chain of Fibroblast growth factor 2 (Homo sapiens) (P09038 whole entry, looked up): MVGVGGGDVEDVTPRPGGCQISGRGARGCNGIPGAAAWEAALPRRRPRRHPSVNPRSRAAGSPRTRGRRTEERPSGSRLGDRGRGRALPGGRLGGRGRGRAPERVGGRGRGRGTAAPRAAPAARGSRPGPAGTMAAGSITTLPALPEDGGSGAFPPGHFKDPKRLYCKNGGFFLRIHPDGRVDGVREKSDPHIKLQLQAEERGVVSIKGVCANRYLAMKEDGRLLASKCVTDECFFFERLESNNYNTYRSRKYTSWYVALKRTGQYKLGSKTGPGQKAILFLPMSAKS
Chain of Focal adhesion kinase 1 (Homo sapiens) (Q05397 whole entry, looked up): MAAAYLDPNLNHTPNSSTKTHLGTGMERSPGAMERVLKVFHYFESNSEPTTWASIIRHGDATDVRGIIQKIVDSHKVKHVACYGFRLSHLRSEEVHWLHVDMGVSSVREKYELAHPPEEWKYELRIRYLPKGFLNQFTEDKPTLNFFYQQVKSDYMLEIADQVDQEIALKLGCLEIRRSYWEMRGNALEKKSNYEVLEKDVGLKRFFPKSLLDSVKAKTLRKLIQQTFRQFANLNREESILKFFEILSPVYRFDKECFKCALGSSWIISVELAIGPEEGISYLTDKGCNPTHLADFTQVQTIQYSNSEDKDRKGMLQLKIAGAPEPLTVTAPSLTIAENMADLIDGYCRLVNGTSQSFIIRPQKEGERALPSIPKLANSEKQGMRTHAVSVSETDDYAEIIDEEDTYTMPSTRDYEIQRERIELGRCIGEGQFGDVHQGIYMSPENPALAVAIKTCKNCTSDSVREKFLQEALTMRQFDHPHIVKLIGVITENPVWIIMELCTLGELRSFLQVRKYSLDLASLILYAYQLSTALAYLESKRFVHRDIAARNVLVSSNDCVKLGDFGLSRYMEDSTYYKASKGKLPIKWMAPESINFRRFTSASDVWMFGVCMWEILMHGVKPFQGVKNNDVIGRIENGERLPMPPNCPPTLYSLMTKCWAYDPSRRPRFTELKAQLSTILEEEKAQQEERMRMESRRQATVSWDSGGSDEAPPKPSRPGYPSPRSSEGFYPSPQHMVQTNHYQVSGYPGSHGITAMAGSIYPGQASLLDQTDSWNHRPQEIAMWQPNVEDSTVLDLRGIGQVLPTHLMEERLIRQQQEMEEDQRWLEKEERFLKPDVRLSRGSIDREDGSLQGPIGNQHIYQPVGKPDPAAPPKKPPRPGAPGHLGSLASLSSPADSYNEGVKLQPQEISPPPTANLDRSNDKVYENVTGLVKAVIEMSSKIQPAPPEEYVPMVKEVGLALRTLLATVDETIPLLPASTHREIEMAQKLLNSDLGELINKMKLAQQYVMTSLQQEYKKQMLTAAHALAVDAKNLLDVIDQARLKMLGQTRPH

SMILES | composite z-score [1] | composite z-score [2] | composite z-score [3] | composite z-score [4] | composite z-score [5] | composite z-score [6] | z-score [7] | composite z-score (Lefty1) | composite z-score [8] | z-score [9]
CCOc1ccc(N2C(=O)/C(=C/C=C/c3ccccc3OC)S(=O)(=O)C2c2cccc([N+](=O)[O-])c2)cc1 (stereo not given) | -0.359 | 0.339 | 0.0604 | 0.441 | 0.475 | 0.235 | 2.31 | 0.23 | 0.432 | -0.889 (inactive)
CO[C@H]1COC(=O)[C@H](C)COC(=O)CC=C[C@@H](C)[C@H](OC)COC(=O)CC=C[C@@H]1C | 0.0475 | -0.774 | -0.117 | -0.217 | 1.16 | 1.41 | 1.11 | 1.15 | -0.531 | -1.59 (inactive)
O=C1[C@H]2[C@H]3[C@H](O)[C@H](O)CC(=NOCc4ccccc4)[C@H]3CC[C@H]2C(=O)N1c1ccc(F)cc1F | 0.492 | -0.0368 | 0.145 | -0.898 | -0.273 | 0.0342 | -0.206 | -0.0947 | 0.146 | 0.522 (inactive)
O=C1[C@H]2[C@H]3[C@H](O)[C@H](O)CC(=NO[C@@H]4O[C@H](CO)[C@@H](O)[C@H](O)[C@H]4O)[C@@H]3CC[C@H]2C(=O)N1c1ccc(F)cc1F | 0.537 | 0.534 | -0.33 | 0.273 | 0.438 | 0.209 | 0.242 | 0.386 | 0.0553 | 0.523 (inactive)
CO[C@@H]1COC(=O)CC=C[C@@H](C)[C@@H]2C=C[C@H](O)[C@@H](COC(=O)[C@H](C)NC(=O)CC=C[C@H]1C)O2 | 1.85 | -0.794 | -0.407 | -0.734 | 1.11 | 1.73 | -1.23 | 1.53 | -0.17 | 1.02 (inactive)
CCN1C(=O)[C@H]2[C@H]3[C@H](O)C=CC(=O)[C@@H]3CC[C@H]2C1=O | 0.635 | 0.936 | 0.0565 | 0.677 | 0.307 | 0.731 | -0.774 | 0.514 | 0.295 | -0.605 (inactive)
CCCNC(=O)[C@@H]1c2ccccc2C(=O)N(Cc2ccccc2Cl)[C@H]1c1ccc(CO)cc1 | 2.58 | 1.19 | 0.497 | 0.691 | 1.36 | 1.3 | 3.16 | 1.1 | 1.09 | -1.54 (inactive)
O=C1CCCC=C1C(O)CCOCc1ccccc1 (stereo not given) | -0.467 | -0.406 | -0.0626 | -1 | 0.112 | 0.102 | -0.758 | 0.484 | -0.123 | -0.0361 (inactive)
COc1cccc([C@@H]2Oc3ccc(Br)cc3C(=O)[C@H]2O)c1 | 0.26 | 0.615 | 0.586 | 0.946 | 0.453 | 0.267 | 1.08 | 0.732 | 0.282 | -3.5 (inactive)
COc1ccc(COC(=O)NN=C2C[C@@H](O)[C@@H](O)[C@@H]3[C@@H]4C(=O)N(Cc5ccc6c(c5)OCO6)C(=O)[C@@H]4CC[C@@H]23)cc1 | -0.272 | -0.568 | 0.256 | 0.144 | -0.989 | -0.922 | 0.982 | -0.86 | 0.247 | -0.283 (inactive)
COC(=O)c1c(CC[C@@H](CO)NC(=O)N[C@H](Cc2ccccc2)Cn2cc(-c3ccccc3N)nn2)oc(C(C)=O)c1C(=O)OC | 1.35 | 1.17 | -0.422 | 0.323 | 0.629 | 0.237 | 0.34 | 0.348 | 1.14 | -0.197 (inactive)
O=C1[C@H]2[C@H]3[C@H](O)[C@H](O)CC(=NOC[C@@H](O)COCc4ccco4)[C@H]3CC[C@H]2C(=O)N1c1cccc(Oc2ccccc2)c1 | -0.304 | -0.438 | -0.112 | -1.32 | -0.924 | -0.701 | 0.89 | -0.021 | 0.503 | 0.481 (inactive)
COc1ccc(-c2nc3c(c4c2C[C@H](C)OC4)CN(CCC(C)C)CC3)cc1 | 0.998 | 1.14 | 0.233 | 0.809 | 0.653 | 0.491 | 2.72 | 0.67 | 0.642 | -0.793 (inactive)
Cc1ccc(S[C@]2(C(=O)NCC(F)(F)F)CC(=O)N(Cc3ccccc3Cl)[C@@H]2c2ccc(CO)cc2I)cc1 | -1.18 | -0.0053 | 0.395 | -0.563 | -0.253 | -0.624 | 1.14 | -0.558 | 1.13 | -0.289 (inactive)
COCCCNC(=O)[C@]1(Cc2ccccc2)N=C(c2ccc(OCCCO)cc2)O[C@@H]1c1ccccc1 | 1.26 | 1.23 | 1.03 | 0.99 | 0.355 | 0.827 | 0.549 | -0.334 | 1.09 | -0.515 (inactive)
CC(C)[C@H](NC(=O)OC(C)(C)C)[C@@H](O)CC(=O)OC(C)(C)C | -0.105 | -1.47 | -0.563 | -0.808 | -0.275 | -0.394 | -1.25 | 0.123 | -0.339 | -0.0331 (inactive)
CC(CCN1CCc2nc(-c3ccccc3)c(-c3ccccc3)cc2C1)=NO[C@@H](C)c1cn([C@H](CO)Cc2ccccc2)nn1 | -0.0253 | 0.219 | 0.0807 | 0.929 | 0.408 | 0.453 | 1.22 | 0.342 | 0.706 | -1.77 (inactive)
CC(C)CON=C1C[C@@H](O)[C@@H](O)[C@@H]2[C@@H]3C(=O)N([C@@H](C)c4ccccc4)C(=O)[C@@H]3CC[C@H]12 | 0.728 | 1.17 | 0.657 | 0.951 | 0.755 | 1.18 | 1.24 | 1.4 | 0.122 | 0.407 (inactive)
C#CCCCON=C1C[C@@H](O)[C@@H](O)[C@@H]2[C@@H]3C(=O)N([C@@H](C)c4ccccc4)C(=O)[C@@H]3CC[C@H]12 | 0.449 | 0.621 | 0.48 | 0.778 | 0.615 | 0.594 | -0.887 | 0.535 | 0.203 | 0.794 (inactive)
CCOC(=O)NN=C1C[C@@H](O)[C@@H](O)[C@@H]2[C@@H]3C(=O)N(C[C@@H]4CCCO4)C(=O)[C@@H]3CC[C@@H]12 | 0.193 | 0.329 | 0.295 | 0.216 | 0.306 | 0.436 | 0.39 | 0.344 | 0.386 | -0.439 (inactive)
CCCNC(=O)OC[C@H]1O[C@H](CCON=C[C@@H](OC)[C@H](C)C=CCC(=O)OC)C=C[C@@H]1Oc1ccc(OC)cc1 | 2.2 | -0.0259 | -0.0322 | 0.325 | 0.0998 | 0.109 | 0.139 | 0.548 | 0.183 | -0.276 (inactive)
O=C1C[C@@H](O)[C@@H](O)[C@@H]2[C@@H]3C(=O)N(C4CCCCC4)C(=O)[C@@H]3CC[C@H]12 | 0.335 | 0.949 | 0.329 | 0.583 | 0.525 | 0.521 | -0.338 | 0.422 | 0.103 | -0.163 (inactive)
CC(CCN1CCCCc2nc(C)c(C)cc21)=NOC(C)CN1CCCc2nc(C)c(C)cc21 (stereo not given) | -0.756 | 1.12 | 0.671 | 0.651 | 1.36 | 0.97 | -0.12 | 1.45 | 0.766 | -0.0885 (inactive)
[N-]=[N+]=NCc1ccccc1C[C@]1(C(=O)NCc2ccccc2)N=C(c2ccc(OCCCO)cc2)O[C@H]1c1ccccc1N=[N+]=[N-] | 1.99 | 1.17 | 1.54 | 0.967 | 0.931 | 1.49 | -0.711 | -0.875 | 0.285 | -4.08 (inactive)
CCCCCCc1nc(CCCc2cc3c(c(CCCCCC)n2)[Si](C(C)C)(C(C)C)O[C@H]3c2ccccc2)cc2c1[Si](C(C)C)(C(C)C)O[C@H]2c1ccccc1 | -0.246 | -0.526 | -0.43 | -1.19 | 0.385 | -0.0811 | 0.669 | 0.778 | -0.0778 | 0.733 (inactive)
C[C@@H](c1ccccc1)N1C(=O)[C@H]2[C@H]3[C@H](O)[C@H](O)CC(=NNC(=O)OCc4ccccc4)[C@H]3CC[C@H]2C1=O | 0.496 | -0.387 | -0.048 | 0.253 | -0.351 | 0.0573 | -0.118 | -0.211 | -0.105 | 0.502 (inactive)
